Values joined by “and” are separate entries in the source; they are usually repeats but may differ in a detail not shown here. Equal entries are not always repeated. Results filed as inconclusive are left out. Active and inactive are the calls of the source. How the source made its calls, unless noted: active means hit-call score of the fitted dose curve at least 0.9, where 1 is the maximum; inactive means score below 0.9.

The text below walks through data of PubChem BioAssay (EPA / NIEHS).

Test [1] can be described thus: ATG_NRF2_ARE_CIS: Attagene CIS-FACTORIAL HepG2 Assay for human Nuclear Factor Erythroid 2 Related Factor 2 (NFR2) response to Antioxidant Response Elements (ARE) (AID 2282992).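 On AC50: reporter mRNA level measured by RT-PCR and capillary electrophoresis fluorescence.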 The following applies: HepG2 Attagene ARE/NRF2 reporter, transcription factor activity; actives raise or lower the signal. The procedure, abridged:
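Transient MRTU transfection of HepG2; 24 h compound exposure; TriZol RNA, RT with oligo(dT), PCR, 6-FAM primer extension, HpaI cut, CE. Bidirectional fit vs DMSO.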

Test [2] is described as follows: ATG_Oct_MLP_CIS: Attagene CIS-FACTORIAL HepG2 Assay for human Octamer-Binding Transcription Factor (Oct) (AID 2282993). The settings on record: HepG2 Attagene cis-factorial Oct reporter, mRNA; actives raise or lower the signal. The procedure, abridged:
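Using HepG2 cells bearing transfected cis-reporter constructs, mRNA induction was read after 24 h by fluorescent RT-PCR and capillary electrophoresis, with DMSO defining baseline for gain- or loss-of-signal fits.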

Test [3] is described as follows: BSK_3C_TissueFactor: BioMAP Diversity Plus: 3C Assay for Tissue Factor Biomarker Activity (AID 2282997). The following applies: BioMAP 3C HUVEC, tissue factor biomarker readout; actives raise or lower the signal. The gist of the method:
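Human vascular primary cells (umbilical vein endothelium) received test chemical; Tissue Factor was determined by ELISA at 24 h, and both gain and loss of signal versus DMSO were fitted.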

The nature of test [4]: BSK_3C_uPAR: BioMAP Diversity Plus: 3C Assay for Urokinase-type plasminogen activator receptor (uPAR) Biomarker Activity (AID 2282998). The following applies: BioMAP 3C HUVEC, uPAR biomarker ELISA; actives raise or lower the signal. The gist of the method: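 In this endothelial cell-based assay, human umbilical vein primary cells were treated with chemicals and harvested at 24 h. uPAR was quantified using ELISA, with gains or losses fitted relative to DMSO controls.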

The nature of test [5]: BSK_3C_VCAM1: BioMAP Diversity Plus: 3C Assay for Vascular cell adhesion molecule 1 (VCAM1) Biomarker Activity (AID 2282999). The following applies: BioMAP 3C HUVEC, VCAM1 ELISA, cytokine-stimulated; actives raise or lower the signal. The gist of the method:
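Endothelial cells from human umbilical vein are treated with test chemical. At 24 h, VCAM-1 is measured by ELISA, and responses in either direction are fitted relative to DMSO.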

A short description of test [6]: BSK_4H_Eotaxin3: BioMAP Diversity Plus: 4H Assay for Eotaxin 3 Biomarker Activity (AID 2283000).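 Further: CCL26 protein level quantified by ELISA in parallel with SRB cytotoxicity check.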 The settings on record: primary human endothelial cells (HUVEC); actives raise or lower the signal. The gist of the method: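 Readout is Eotaxin-3 (CCL26) level by ELISA in primary human umbilical vein endothelial cells harvested 24 h after chemical exposure; activity fitted in both directions against DMSO control.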

Read-out in test [7]: Intercellular Adhesion Molecule 1 (ICAM1), ICAM1 (gene 3383)
The test can be described thus: BSK_3C_ICAM1: BioMAP Diversity Plus: 3C Assay for Intercellular Adhesion Molecule 1 (ICAM1) Biomarker Activity (AID 2283003). The following applies: primary human endothelial cells (HUVEC); actives raise or lower the signal. The gist of the method:
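Human vascular endothelial primary cells, 3C conditions, 24 h treatment. ICAM-1 by ELISA.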

Test [8] in a line: BSK_3C_Proliferation: Cell Proliferation Assessment in the BioMAP Diversity Plus: 3C Assay (AID 2283006).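 On AC50: potency may reflect either rise or fall in cell number versus DMSO.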 The settings on record: primary human endothelial cells (HUVEC). The gist of the method: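 Proliferation of human vascular endothelial primary cells after 48 h dosing, quantified as SRB-stained protein at 560 nm relative to DMSO.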
Test [9] addresses Peroxisome proliferator-activated receptor gamma (Homo sapiens) (UniProt P37231). Briefly: ATG_PPARg_TRANS: Attagene TRANS-FACTORIAL HepG2 Assay for human Peroxisome Proliferator-activated Receptor-gamma (PPARg) (AID 2283007; active means hit-call score of the fitted dose curve at least 0.9, where 1 is the maximum). The gist of the method:
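Chimeric NR-Gal4 transactivation is measured in transiently transfected HepG2 cells by reporter mRNA induction at 24 h. Detection uses RT-PCR with fluorescent labelling and capillary electrophoresis; DMSO defines baseline.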

Test [10] has as its target Nuclear receptor subfamily 1 group I member 2 (Homo sapiens) (UniProt O75469). Briefly: ATG_PXR_TRANS: Attagene TRANS-FACTORIAL HepG2 Assay for human Pregnane X Receptor (PXR) (AID 2283008; active means hit-call score of the fitted dose curve at least 0.9, where 1 is the maximum). The procedure, abridged:
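Read-out is fluorescence of labelled reporter cDNA fragments separated by capillary electrophoresis after RT-PCR and HpaI digestion. Source: HepG2 cells carrying PXR-GAL4/UAS reporter constructs, treated 24 h; activity fitted upward relative to DMSO.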

Test [11] has as its target human RAR-related Orphan Receptor gamma (RORg), RORC (gene 6097) (UniProt P51449). Briefly: ATG_RORg_TRANS: Attagene TRANS-FACTORIAL HepG2 Assay for human RAR-related Orphan Receptor gamma (RORg) (AID 2283011; active means hit-call score of the fitted dose curve at least 0.9, where 1 is the maximum). The gist of the method:
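Transient MRTU transfection of HepG2 (TRANS format, exogenous NR-Gal4 chimera). 24 h dosing. Total RNA → oligo(dT) RT → PCR → 6-FAM labelling → HpaI cut → CE. Gain vs DMSO.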

In test [12] the target is Retinoic acid receptor RXR-alpha (Homo sapiens) (UniProt P19793). Briefly: ATG_RXRa_TRANS: Attagene TRANS-FACTORIAL HepG2 Assay for human Retinoid X Receptor alpha (RXRa) (AID 2283012; active means hit-call score of the fitted dose curve at least 0.9, where 1 is the maximum). The gist of the method:
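Cells (HepG2) carried transiently transfected GAL4-responsive reporter units. Following a 24 h chemical incubation, reporter mRNA induction was read via RT-PCR fragment analysis; DMSO served as negative control and baseline.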

Test [13] deals with Cellular tumor antigen p53 (Homo sapiens) (UniProt P04637). The test can be described thus: ATG_p53_CIS: Attagene CIS-FACTORIAL HepG2 Assay for human p53 Transcription Factor (AID 2282994). The settings on record: HepG2 p53 cis-element reporter, Attagene mRNA; actives raise or lower the signal. The gist of the method:
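HepG2, transient MRTU transfection (cis promoter elements, endogenous TFs); 24 h dosing; RNA isolation, RT-PCR, 6-FAM primer extension, HpaI digest, CE fluorescence; bidirectional fit vs DMSO.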

Test [14] deals with human Peroxisome Proliferator-activated Receptor delta (PPARd), PPARD (gene 5467) (UniProt Q03181). The test can be described thus: ATG_PPARd_TRANS: Attagene TRANS-FACTORIAL HepG2 Assay for human Peroxisome Proliferator-activated Receptor delta (PPARd) (AID 2283002; active means hit-call score of the fitted dose curve at least 0.9, where 1 is the maximum). The procedure, abridged:
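Transient HepG2 transfection (multiple GAL4-UAS RTUs, chimeric receptor-Gal4); 24 h dosing; total RNA → oligo(dT) RT → PCR → 6-FAM primer extension → HpaI cut → CE. Positive direction vs DMSO.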

For test [15], the target named is human RAR-related Orphan Receptor beta (RORb), RORB (gene 6096) (UniProt Q92753). Briefly: ATG_RORb_TRANS: Attagene TRANS-FACTORIAL HepG2 Assay for human RAR-related Orphan Receptor beta (RORb) (AID 2283010; active means hit-call score of the fitted dose curve at least 0.9, where 1 is the maximum). The gist of the method:
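In this TRANS-format test, human HepG2 cells express chimeric NR-Gal4 fusion proteins driving GAL4-UAS reporters. After 24 h dosing, reporter transcripts are measured by fluorescent RT-PCR/capillary electrophoresis, with DMSO as negative control.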

Test [16] has as its target Retinoic acid receptor alpha (Homo sapiens) (UniProt P10276). The test can be described thus: ATG_RARa_TRANS: Attagene TRANS-FACTORIAL HepG2 Assay for human Retinoic Acid Receptor alpha (RARa) (AID 2283005; active means hit-call score of the fitted dose curve at least 0.9, where 1 is the maximum). The procedure, abridged: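 Reporter transcripts, measured by RT-PCR with fluorescent labeling and capillary electrophoresis after 24 h dosing, reflect activity of an exogenous human RARa–GAL4 fusion in transiently transfected HepG2. Fitted for increase relative to DMSO.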

Test [17] addresses human Retinoic Acid Receptor gamma (RARg), RARG (gene 5916) (UniProt P13631). The test can be described thus: ATG_RARg_TRANS: Attagene TRANS-FACTORIAL HepG2 Assay for human Retinoic Acid Receptor gamma (RARg) (AID 2283009; active means hit-call score of the fitted dose curve at least 0.9, where 1 is the maximum). The gist of the method:
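HepG2, RARg-GAL4 TRANS system, 24 h exposure; reporter mRNA by RT-PCR + CE fluorescence; increase over DMSO.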

Test [18] concerns the target human Peroxisome Proliferator-activated Receptor alpha (PPARa), PPARA (gene 5465) (UniProt Q07869). Briefly: ATG_PPARa_TRANS: Attagene TRANS-FACTORIAL HepG2 Assay for human Peroxisome Proliferator-activated Receptor alpha (PPARa) (AID 2283001; active means hit-call score of the fitted dose curve at least 0.9, where 1 is the maximum;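 on AC50: potency for gain of reporter signal over DMSO so agonist or activator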). The procedure, abridged:
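Reporter transcripts from GAL4-UAS units in transfected HepG2 were quantified 24 h after dosing. Detection used reverse transcription, PCR, fluorescent primer extension and capillary electrophoresis, with DMSO as baseline.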

Test [19] concerns the target human Retinoic Acid Receptor beta (RARb), RARB (gene 5915) (UniProt P10826). The test can be described thus: ATG_RARb_TRANS: Attagene TRANS-FACTORIAL HepG2 Assay for human Retinoic Acid Receptor beta (AID 2283004; active means hit-call score of the fitted dose curve at least 0.9, where 1 is the maximum). The gist of the method:
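Readout is reporter mRNA induction: RNA reverse-transcribed, PCR-amplified, FAM-labelled, HpaI-cut and resolved by capillary electrophoresis. Transiently transfected HepG2 cells carrying exogenous NR–Gal4 chimeras were dosed for 24 h; activity fitted upward relative to DMSO.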

Cellular tumor antigen p53 (Homo sapiens), sequence (P04637 whole entry, looked up): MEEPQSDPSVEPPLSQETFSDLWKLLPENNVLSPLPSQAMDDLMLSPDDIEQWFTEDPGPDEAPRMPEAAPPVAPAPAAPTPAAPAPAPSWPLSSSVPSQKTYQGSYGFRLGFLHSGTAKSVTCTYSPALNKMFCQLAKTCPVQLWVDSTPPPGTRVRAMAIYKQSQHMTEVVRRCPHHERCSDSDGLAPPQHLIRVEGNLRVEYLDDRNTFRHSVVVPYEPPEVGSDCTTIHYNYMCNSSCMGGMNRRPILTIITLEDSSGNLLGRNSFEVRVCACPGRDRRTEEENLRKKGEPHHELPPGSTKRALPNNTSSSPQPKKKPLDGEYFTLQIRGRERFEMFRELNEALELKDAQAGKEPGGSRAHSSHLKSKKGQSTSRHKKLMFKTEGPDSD
human RAR-related Orphan Receptor beta (RORb), RORB (gene 6096), sequence (Q92753 whole entry, looked up, the tested form may be a part): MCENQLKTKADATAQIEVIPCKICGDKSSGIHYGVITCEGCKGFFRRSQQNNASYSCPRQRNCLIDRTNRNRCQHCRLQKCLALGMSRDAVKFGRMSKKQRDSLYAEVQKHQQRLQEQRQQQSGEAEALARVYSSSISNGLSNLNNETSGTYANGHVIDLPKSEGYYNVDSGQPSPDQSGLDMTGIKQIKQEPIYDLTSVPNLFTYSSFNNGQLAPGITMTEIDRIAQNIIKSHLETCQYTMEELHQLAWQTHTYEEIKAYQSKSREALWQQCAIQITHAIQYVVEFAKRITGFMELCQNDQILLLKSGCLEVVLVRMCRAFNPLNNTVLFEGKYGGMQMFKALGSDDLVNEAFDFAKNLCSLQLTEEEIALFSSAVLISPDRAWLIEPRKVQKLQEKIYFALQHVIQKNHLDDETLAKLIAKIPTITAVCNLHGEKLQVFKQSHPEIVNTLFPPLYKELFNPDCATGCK
human RAR-related Orphan Receptor gamma (RORg), RORC (gene 6097), sequence (P51449 whole entry, looked up, the tested form may be a part): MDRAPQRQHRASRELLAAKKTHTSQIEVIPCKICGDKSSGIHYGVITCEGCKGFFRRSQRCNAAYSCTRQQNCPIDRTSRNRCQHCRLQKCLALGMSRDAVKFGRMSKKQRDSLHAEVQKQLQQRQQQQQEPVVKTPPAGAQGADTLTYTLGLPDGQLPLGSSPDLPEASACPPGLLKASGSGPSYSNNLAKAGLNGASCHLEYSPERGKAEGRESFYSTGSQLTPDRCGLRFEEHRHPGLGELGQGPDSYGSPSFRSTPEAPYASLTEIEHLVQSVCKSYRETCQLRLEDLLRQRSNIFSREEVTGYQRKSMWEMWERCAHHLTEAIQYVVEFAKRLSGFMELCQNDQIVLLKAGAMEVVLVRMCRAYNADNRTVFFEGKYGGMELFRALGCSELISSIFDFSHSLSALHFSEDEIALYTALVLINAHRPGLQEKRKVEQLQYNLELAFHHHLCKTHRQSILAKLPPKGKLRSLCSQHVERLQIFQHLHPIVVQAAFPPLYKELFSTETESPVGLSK
Retinoic acid receptor alpha (Homo sapiens), sequence (P10276 whole entry, looked up, the tested form may be a part): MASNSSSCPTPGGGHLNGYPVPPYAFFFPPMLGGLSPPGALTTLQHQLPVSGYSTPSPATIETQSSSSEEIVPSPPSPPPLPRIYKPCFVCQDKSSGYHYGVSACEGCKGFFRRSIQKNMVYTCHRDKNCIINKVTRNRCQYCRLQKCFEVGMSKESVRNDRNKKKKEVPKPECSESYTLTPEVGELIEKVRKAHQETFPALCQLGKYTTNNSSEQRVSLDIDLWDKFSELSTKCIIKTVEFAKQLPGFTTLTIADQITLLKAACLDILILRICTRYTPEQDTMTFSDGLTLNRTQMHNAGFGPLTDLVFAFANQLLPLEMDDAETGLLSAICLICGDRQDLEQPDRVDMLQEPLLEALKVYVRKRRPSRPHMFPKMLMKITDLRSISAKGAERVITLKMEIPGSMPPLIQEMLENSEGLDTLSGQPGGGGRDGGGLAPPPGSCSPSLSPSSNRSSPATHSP
Peroxisome proliferator-activated receptor gamma (Homo sapiens), sequence (P37231 whole entry, looked up, the tested form may be a part): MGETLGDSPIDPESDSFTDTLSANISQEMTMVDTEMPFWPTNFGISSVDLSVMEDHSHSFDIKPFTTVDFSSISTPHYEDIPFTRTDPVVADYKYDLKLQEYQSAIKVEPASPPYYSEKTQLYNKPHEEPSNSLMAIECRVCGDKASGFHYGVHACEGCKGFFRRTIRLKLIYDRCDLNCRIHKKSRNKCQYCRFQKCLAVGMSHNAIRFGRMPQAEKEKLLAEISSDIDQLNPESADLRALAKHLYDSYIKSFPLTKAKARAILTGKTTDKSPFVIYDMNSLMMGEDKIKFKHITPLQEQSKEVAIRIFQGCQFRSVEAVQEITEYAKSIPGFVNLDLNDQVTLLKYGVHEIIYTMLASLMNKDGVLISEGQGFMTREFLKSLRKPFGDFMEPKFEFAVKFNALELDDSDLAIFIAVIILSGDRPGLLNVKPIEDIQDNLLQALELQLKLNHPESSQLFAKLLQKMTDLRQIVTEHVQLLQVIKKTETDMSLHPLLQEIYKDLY
Retinoic acid receptor RXR-alpha (Homo sapiens), sequence (P19793 whole entry, looked up, the tested form may be a part): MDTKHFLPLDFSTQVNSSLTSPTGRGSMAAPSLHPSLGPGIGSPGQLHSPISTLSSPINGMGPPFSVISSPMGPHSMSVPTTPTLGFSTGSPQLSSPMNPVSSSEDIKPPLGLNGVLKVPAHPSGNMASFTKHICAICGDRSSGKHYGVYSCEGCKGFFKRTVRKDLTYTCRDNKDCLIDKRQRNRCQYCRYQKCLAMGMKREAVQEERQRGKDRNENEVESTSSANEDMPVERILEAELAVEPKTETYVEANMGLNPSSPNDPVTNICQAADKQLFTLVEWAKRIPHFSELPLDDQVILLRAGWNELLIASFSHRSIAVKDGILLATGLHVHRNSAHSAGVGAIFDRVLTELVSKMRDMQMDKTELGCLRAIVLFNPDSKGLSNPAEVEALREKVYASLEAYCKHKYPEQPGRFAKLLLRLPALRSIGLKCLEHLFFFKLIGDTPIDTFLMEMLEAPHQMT
Nuclear receptor subfamily 1 group I member 2 (Homo sapiens), sequence (O75469 whole entry, looked up, the tested form may be a part): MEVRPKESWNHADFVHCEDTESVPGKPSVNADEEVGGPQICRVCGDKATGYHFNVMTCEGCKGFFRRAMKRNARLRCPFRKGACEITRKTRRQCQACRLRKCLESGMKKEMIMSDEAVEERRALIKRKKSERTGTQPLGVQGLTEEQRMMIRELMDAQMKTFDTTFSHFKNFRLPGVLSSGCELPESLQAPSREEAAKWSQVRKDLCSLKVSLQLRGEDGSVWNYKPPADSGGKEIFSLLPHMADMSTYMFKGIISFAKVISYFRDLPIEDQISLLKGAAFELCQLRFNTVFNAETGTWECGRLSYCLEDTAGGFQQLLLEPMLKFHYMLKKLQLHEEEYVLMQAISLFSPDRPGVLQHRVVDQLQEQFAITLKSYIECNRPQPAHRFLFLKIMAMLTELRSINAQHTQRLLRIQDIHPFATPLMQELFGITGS
human Peroxisome Proliferator-activated Receptor alpha (PPARa), PPARA (gene 5465), sequence (Q07869 whole entry, looked up, the tested form may be a part): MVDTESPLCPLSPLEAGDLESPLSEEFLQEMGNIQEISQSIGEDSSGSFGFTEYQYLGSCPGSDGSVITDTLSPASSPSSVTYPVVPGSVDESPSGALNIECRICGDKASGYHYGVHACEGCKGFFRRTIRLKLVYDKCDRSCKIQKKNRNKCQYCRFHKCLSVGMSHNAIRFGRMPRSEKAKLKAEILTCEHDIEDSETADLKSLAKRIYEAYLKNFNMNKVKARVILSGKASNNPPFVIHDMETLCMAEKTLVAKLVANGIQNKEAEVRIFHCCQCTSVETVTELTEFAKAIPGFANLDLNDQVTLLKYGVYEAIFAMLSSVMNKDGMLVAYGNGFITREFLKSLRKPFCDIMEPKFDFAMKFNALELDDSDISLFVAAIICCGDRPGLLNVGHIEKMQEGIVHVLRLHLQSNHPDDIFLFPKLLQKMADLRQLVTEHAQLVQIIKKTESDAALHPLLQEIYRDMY
human Retinoic Acid Receptor gamma (RARg), RARG (gene 5916), sequence (P13631 whole entry, looked up, the tested form may be a part): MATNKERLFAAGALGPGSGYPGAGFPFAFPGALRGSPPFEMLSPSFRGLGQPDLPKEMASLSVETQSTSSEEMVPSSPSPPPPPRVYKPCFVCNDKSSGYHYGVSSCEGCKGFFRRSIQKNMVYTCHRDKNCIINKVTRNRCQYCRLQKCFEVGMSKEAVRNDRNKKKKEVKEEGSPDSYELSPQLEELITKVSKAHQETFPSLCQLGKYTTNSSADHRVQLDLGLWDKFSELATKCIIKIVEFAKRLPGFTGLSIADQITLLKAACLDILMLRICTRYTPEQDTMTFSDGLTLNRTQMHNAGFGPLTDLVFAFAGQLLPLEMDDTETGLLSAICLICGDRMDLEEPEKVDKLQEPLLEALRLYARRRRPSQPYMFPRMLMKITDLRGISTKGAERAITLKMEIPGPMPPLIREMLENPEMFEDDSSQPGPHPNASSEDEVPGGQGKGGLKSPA
human Peroxisome Proliferator-activated Receptor delta (PPARd), PPARD (gene 5467), sequence (Q03181 whole entry, looked up, the tested form may be a part): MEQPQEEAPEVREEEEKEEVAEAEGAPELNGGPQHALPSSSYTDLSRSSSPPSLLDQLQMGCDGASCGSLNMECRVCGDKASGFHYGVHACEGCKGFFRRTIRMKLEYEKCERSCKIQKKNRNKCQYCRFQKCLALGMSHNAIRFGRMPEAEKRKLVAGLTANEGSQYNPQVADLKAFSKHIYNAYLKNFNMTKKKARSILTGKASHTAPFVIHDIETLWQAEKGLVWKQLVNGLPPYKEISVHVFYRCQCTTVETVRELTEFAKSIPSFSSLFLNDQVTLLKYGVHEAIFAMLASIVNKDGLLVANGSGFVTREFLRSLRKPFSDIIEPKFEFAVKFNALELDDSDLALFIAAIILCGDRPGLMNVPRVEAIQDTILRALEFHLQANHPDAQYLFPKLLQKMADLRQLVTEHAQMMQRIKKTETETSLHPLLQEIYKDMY

As for `Cc1cc(Cl)ccc1N`, the half-maximal activity concentration (AC50) was 27.4 µM (active) and 36.6 µM (active) in test [1]; 5.46 µM (active) in test [8]. Further, the compound was classed as inactive in [2], in test [3], in test [4], in test [5], in test [6] and in test [7]. In addition, the result in [9], in [10], in [11] and in test [12] was inactive.
As to `N#CS`, the result in test [1], in [2], in [13], in test [14], in [10] and in test [15] was inactive. Moreover, in test [12], the compound was classed as inactive.
Turning to `CCCCN(CCCC)C(=S)[S-].CCCCN(CCCC)C(=S)[S-].[Ni+2]`, the call in test [2], in test [3], in test [4], in [5], in test [6] and in test [7] was inactive. In addition, the compound was called inactive in [16], in test [8], in test [9] and in test [11]. In [10], the AC50 was 2.73 µM (active).
`C=C(C)C(=O)OCCCCOC(=O)C(=C)C`: the compound was called inactive in test [2], in test [10], in [17], in [15] and in test [12]. The AC50 in test [9] was 79.9 µM (active).
In the case of `CC(C)(C)c1ccc(CCOc2ncnc3ccccc23)cc1`, the compound was called inactive in [1], in test [2], in [18], in test [10] and in [12].
For the compound `O=[N+]([O-])c1c2ccccc2cc2ccccc12`, the compound was called inactive in test [2], in test [13], in test [19], in test [16] and in test [12]. The AC50 in [9] is 1.27 µM (active); in test [10], 4.7 µM (active).
Turning to `COc1ccccc1N`, the compound was called inactive in test [2], in test [3], in test [4], in [5], in [6] and in test [7]. In addition, the result in test [19], in test [16], in [8], in [9], in [10] and in test [17] was inactive. For the same compound, the call in [15], in test [11] and in [12] was inactive.
Regarding `Oc1c(Cl)cc(Cl)cc1Cl`, the result in test [2], in test [13], in [3], in test [4], in [5] and in [6] was inactive. In addition, the outcome in test [14], in [7], in [8], in test [10] and in test [11] was inactive. Moreover, the concentration at half-maximal activity (AC50) was 15.9 µM (active) in test [18] and 42.5 µM (active) in [9].
